In all, about 130,000 compounds went through this assay and about 550 (0.42%) were called active. Entries that show only a call come without a potency. About 4% were inconclusive and are not listed. This is one part of a sample in which actives are shown more often than they occur. The call rests on the fitted dose curve; in most records, active means well fitted inhibition curve with a large enough effect; inconclusive means small, poorly fitted or top-dose-only effect, or effect the other way; inactive means flat fitted curve, though single readings scatter.
Potency means the concentration at half of the fitted maximal effect.

The assay can be described thus: qHTS Assay for Inhibitors of the ERK Signaling Pathway using a Homogeneous Screening Assay; Stimulation with EGF. Further: nearly all actives have a fitted effect of over 55% in size. Particulars: HEK293-V1b, EGF-stimulated phospho-ERK AlphaScreen; series mostly up to 11.5 µM. An excerpt:
NIH Chemical Genomics Center [NCGC]
NIH Molecular Libraries Screening Centers Network [MLSCN]
Assay Submitter (PI): Dr. Wei Zheng, NCGC/NIH
The Ras/extracellular-signal-regulated kinase (ERK) mitogen activated protein (MAP) kinase signaling pathway (ERK1/2 cascade) plays a key role in transmitting signals from the cell surface to the nucleus (Nishida and Gotoh 1993; Chang and Karin, 2001). The cascade is initiated by the small G-protein Ras, which recruits Raf from the cytosol, where activation occurs. Alternatively, this pathway can be activated by elevating intracellular cAMP, or by activation of a receptor tyrosine kinase as epidermal growth factor receptor.
Activation of the ERK pathway is essential in increased cell division and cell survival. Sustained and constitutive activation of the ERK pathway, however, has been linked to uncontrolled cell proliferation, increased cell survival, and tumor progression. Thus, the ERK has been as an attractive target for cancer chemotherapy in the past few years (Sebolt-Leopold and Herrera, 2004). Given its physiological and pathological importance, assessment of ERK phosphorylation has been broadly performed in both basic research and drug discovery. Most assays for the measurement of ERK phosphorylation use the antibody-based detection methods, such as western blot and ELISA. These assays require multiple reagent additions with cell wash steps and are not suitable for high throughout screening.
The current cell-based ERK phosphorylation assay was performed using AlphaScreen platform. AlphaScreen is a two bead-based proximity-dependent chemical energy transfer luminescent assay platform. The assay reagents (ERK SureFire(TM) kit) were supplied from TGR BioSciences (Australia). In the presence of specific antibodies, phosphorylated ERK will bring "donor" and "acceptor" beads to a proximity range (<200 nm), and subsequently lead a chemical luminescent reaction upon exciting donor beads with 680 nm laser. To exclude the assay-related false positives, we used a biotinylated rabbit IgG to perform counter-screen. The biotinylated antibody mimics the phosphorylated ERK1/2 for bringing streptavidin coated beads and protein-A coated beads to a proximity range for the AlphaScreen detection.
NCGC Assay Protocol Summary:
HEK293 cells stably expressing type-1 vasopressin receptor (V1b) were maintained in DMEM medium (Invitrogen, Carlsbad, CA) at 37C under a humidified atmosphere containing 5% CO2 and 95% air. The medium contained 10% FBS, 2 mM L-glutamine, non-essential amino acid, pyruvate and 50 U/ml penicillin and 50 ug/ml streptomycin (Invitrogen). The aliquots of frozen cells were stored at -135C and used for the compound screening. All compounds were screened as titrations from 0.6 nM to 46 uM final concentration. Epidermal growth factor (EGF) was used to stimulate the ERK phosphorylation pathway. The ERK phosphorylation in cells was determined using an AlphaScreen assay kit provided by […]. Data were normalized to the controls for basal activity (DMSO only) and 100% activation (25 nM EGF). AC50 values were determined from concentration-response data modeled with the standard Hill equation.
(1) Seed 4 ul/well of resuspended frozen HEK293 cells containing 2000 cells in white 1536-well plates for overnight with 1% FBS at 37C under a humidified atmosphere containing 5% CO2 and 95% air.
(2) Add 23 nL compounds in DMSO solution. The final titration was 0.6 nM to 46 uM.
(3) Incubate at 37C for 30 min.
(4) Dispense 0.5uL EGF (25 nM in final)
(5) Incubate at 37C for 5 min.
(6) Dispense 0.5uL of 1:2 diluted 5x lysis buffer.
(7) Incubate at 37C for 10 min.
(8) Dispense 1.5uL of mixture of activation buffer and reaction buffer with AlphaScreen beads (streptavidin donor beads and protein-A acceptor beads, 10 ng/well for each).
(9) Incubate at room temperature for 5 hr.
(10) Detect the assay plate in an EnVision plate reader (PerkinElmer) using the AlphaScreen detection mode.
[…]
For orientation: qHTS replaces the single test concentration by a dilution series.
For the molecule `CC(C)(C)NC(=O)NCc1ccco1`, the Potency result was “inactive”.
Then `N#C/C(=C\c1ccccc1C(F)(F)F)C(=O)Nc1ccccc1F`, with “inactive”.
Then `CCC(=O)OCCNc1nc(-c2ccccc2)nc2ccccc12`, with “inactive”; and `CCOc1ccc(C2NC(=S)NC3=C2CCc2ccccc23)cc1` (configuration not stated), with “inactive”.
With `Nc1nnc(SCn2nnc3ccccc3c2=O)s1` the entry was “inactive”.
Take `CCOc1ccc(-c2nc(N)ncc2-c2ccccc2OC)c(O)c1`: the Potency entry is “inactive”.
With `CCn1c(SCc2cc(=O)n3ccsc3n2)nc2ccccc21` the entry was “inactive”.
With `CSc1ccc(CN(C)CC(=O)NCc2ccc(F)cc2)cc1` the entry was “inactive”.
With `Cc1ccc(S(=O)(=O)N2CCN(C(=O)c3cccs3)CC2)cc1` the entry was “inactive”.
Consider `O=C1CN(C(=O)CN2C(=O)NC3(CCCCC3)C2=O)c2ccccc2N1`, for which the Potency entry was “inactive”.
Then `CC(C)=NN1C(=O)c2ccccc2NC1(C)C`, with “inactive”; and `Cc1nc(S(=O)(=O)c2ccc(Br)cc2)nc2c1CCC2`, with “inactive”.
Then `O=C1CC(c2c(F)cccc2Cl)C(n2cncn2)C(O)=C1C1NCCc2ccccc21` (configuration not stated), with “inactive”; and `O=C(CSc1nncs1)NC1CCCc2ccccc21` (configuration not stated), with “inactive”; and `O=C(NCCc1csc(-c2ccccc2)n1)c1ccccc1F`, with “inactive”.
As to `NS(=O)(=O)c1ccc(CCNC(=O)c2ccc(Cl)cc2[N+](=O)[O-])cc1`, the Potency entry was “inactive”.
For the molecule `O=C(COC(=O)c1ccccc1)Nc1cccc(S(=O)(=O)N2CCOCC2)c1`, the Potency result is “inactive”.
Then `O=C(CCCNS(=O)(=O)c1cccc2nsnc12)NCCN1CCN(c2ccccc2F)CC1`, with “inactive”; and `Cc1nn(-c2ccccc2)c(Cl)c1/C=C/C(=O)c1ccc(O)cc1`, with 15.8 µM (active); and `COc1ccc(N=Nc2ccc(O)c(P(=O)(c3ccccc3)c3ccccc3)c2)cc1`, with “inactive”.
Regarding `CC(=O)Nc1ccc(NC(=O)CSc2ncnc3c2cnn3Cc2ccccc2)cc1`, the Potency result is “inactive”.
Regarding `COc1ccc(OCC(O)CNCCNc2nccc(C(F)(F)F)n2)cc1` (configuration not stated), the Potency entry is “inactive”.
For `COc1ccc(Cl)cc1C(=O)NNC(=O)c1nc2nc(C)cc(C)n2n1`, the Potency result was “inactive”.
Then `CCOC(=O)C1=C(c2ccc(OC)cc2)C(=O)c2ccccc2C1=O`, with 31.6 µM (active); and `COc1ccc(/C=C/c2nnc(NC(=O)C(C)C)s2)cc1`, with “inactive”.
With `CCN(CC)CCn1cnc2c1c(=O)n(CCOC(=O)c1cc(OC)c(OC)c(OC)c1)c(=O)n2C` the entry was “inactive”; with `COc1cccc(CNC(=O)CCC2CCCN(C(=O)c3ccoc3C)C2)c1` (configuration not stated), “inactive”; with `Cc1cccc(N2CCN(Cc3nc(C4CC4)no3)CC2)n1`, “inactive”.
Then `Cc1noc(C)c1COC(=O)COc1ccc(-c2ccccc2)cc1`, with “inactive”; and `Oc1ccc2ccccc2c1C=Nc1ccccc1`, with “inactive”.
As for `COCCNc1nc2nonc2nc1N1CCCC1c1nccs1` (configuration not stated), the Potency result was “inactive”.
Then `O=C(/C=C/c1ccccc1)Oc1coc(CSc2ncccn2)cc1=O`, with “inactive”; and `COC(=O)c1ccccc1NC(=S)NC(=O)c1ccccc1F`, with “inactive”; and `C=CCOc1c(CNn2cn[nH]c2=S)cccc1OC`, with “inactive”.
Then `C/C(=N/NC(=O)c1ccn(C)n1)c1ccncc1`, with “inactive”; and `COc1ccc(C(=O)N/N=C2\CCS(=O)(=O)c3ccc(F)cc32)cc1OC`, with “inactive”.
Then `O=C(NNC(=O)c1cnccc1C(F)(F)F)c1ccc(Cl)cc1`, with “inactive”; and `N#C/C(=C\C1=C(N2CCOCC2)C(=C\c2ccccc2)/CC1)C(=O)Nc1ccccc1F`, with 7.08 µM (active); and `CC(C)C1Nc2c(C(=O)O)cccc2C(Nc2ccccc2C(=O)O)C1(C)C` (configuration not stated), with “inactive”.
Take `O=S(=O)(c1cccc(-c2nnc3n2CCCCC3)c1)N1CCOCC1`: the Potency result is “inactive”.
As for `OCC1(Cc2ccccc2C(F)(F)F)CCN(Cc2ccncc2)CC1`, the Potency entry was “inactive”.
Regarding `COc1ccc(N2CCN(C(=O)/C(C#N)=C/c3ccccc3)CC2)cc1`, the Potency result was “inactive”.
As for `CC(=O)Nc1ccc(S(=O)(=O)Nc2nc(-c3ccc(C(C)(C)C)cc3)cs2)cc1`, the Potency result is “inactive”.
With `CCCc1nc2c(c(=O)c3ccccc3n2C)c(=O)n1-c1cc(C)cc(C)c1` the entry was “inactive”.
Turning to `Cc1cc(C)nc(NC(=O)/C=C/c2ccc(Cl)cc2)n1`, the Potency entry was “inactive”.
With `Fc1ccc(-c2csc(-c3ccc(C4SCCS4)cc3)n2)cc1F` the entry was “inactive”.
On to `C/C(=N/NC(=O)CC(=O)N/N=C(\C)c1ccc([N+](=O)[O-])cc1)c1ccc([N+](=O)[O-])cc1`, for which the Potency entry was “inactive”.
With `O=C(CCNc1n[nH]c(=O)[nH]c1=O)N/N=C\c1ccc(Br)cc1` the entry was “inactive”; with `O=S(=O)(Nc1n[nH]c(C(F)(F)F)n1)c1ccccc1`, “inactive”; with `COCC1CCCN(Cc2nc(-c3ccc4c(c3)OCO4)no2)C1` (configuration not stated), “inactive”.
Then `NS(=O)(=O)c1cccc(NC(=O)CSc2nc3ccccc3n2-c2ccccc2)c1`, with “inactive”.
With `CC(=O)c1cccc(NC(=O)[C@@H](NC(N)=O)C(C)C)c1` the entry was “inactive”; with `Brc1ccc(Nc2c3c(nc4ncnn24)CCC3)cc1`, 25.1 µM (active).
As to `O=C(NCCc1ccccn1)c1cccnc1Oc1ccc(Cl)cc1`, the Potency entry was “inactive”.
With `CCNC(=O)c1ccc(OCC(=O)Nc2ccc(F)cc2)c(OC)c1` the entry was “inactive”; with `O=C(NNC(=O)c1ccc(Cl)cc1Cl)c1cccs1`, “inactive”; with `CC(C)N(Cc1nc(-c2ccc3c(c2)OCO3)no1)CC1CCC(=O)N1` (configuration not stated), “inactive”.
Then `COc1ccc(NC(=S)NCCNC(C)=O)cc1`, with “inactive”; and `CCN(CC)CCCSc1nc2ccccc2s1`, with “inactive”; and `O=C(NCc1cccs1)c1cc(-c2ccccn2)nc2ccc(Br)cc12`, with “inactive”.
Then `CC1(C)OC(=O)C(=CSc2ccc(C(C)(C)C)cc2)C(=O)O1`, with “inactive”; and `O=C(N/N=C1\CCSC1)c1cc(Cl)ccc1O`, with “inactive”; and `NS(=O)(=O)c1ccc(NC(=O)COC(=O)c2ccco2)cc1`, with “inactive”.
Take `Oc1ccc2ccccc2c1N=Nc1nccs1`: the Potency is 12.6 µM (active).
Then `NC(=O)COc1ccc(NC(=O)c2ccccc2-c2ccccc2)cc1`, with “inactive”; and `Cc1cc(Oc2ccc(Cl)cc2)nc(SCC(=O)c2ccccc2)n1`, with “inactive”; and `COCCN(CCOC)C(=S)Nc1ccccc1Cl`, with “inactive”.
Then `COc1ccc2nc(Nc3nc(-c4cc5ccccc5oc4=O)cs3)sc2c1`, with “inactive”; and `CCS(=O)(=O)c1ccc(O)c(NC(=O)COc2ccc(Cl)cc2)c1`, with “inactive”.
With `O=C(/C=C/c1ccc(Cl)c([N+](=O)[O-])c1)c1ccc(O)cc1` the entry was “inactive”; with `Cc1ccc(OCC(=O)Nc2nnc(-c3ccco3)s2)cc1`, “inactive”; with `O=[N+]([O-])c1ccc2c(c1)C(N1CCOCC1)/C(=C/C1(O)CCCCC1)O2` (configuration not stated), “inactive”.

The values are drawn from PubChem BioAssay AID1454 (National Center for Advancing Translational Sciences (NCATS), 2008).
